Records with an inconclusive call do not appear. Activity calls are given as the source filed them. Calls follow the shape of the full dose curve.
Legend:
[1] = biological target: Acetylcholinesterase (Homo sapiens) (UniProt P22303); test: Acetylcholinesterase (AChE) small molecule antagonists: colormetric cell-based qHTS assay (AID 1347395); also: nearly all actives have a fitted effect of over 30% in size
Summary of the method: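 In this cell-based qHTS, attached SH-SY5Y cells were treated with test chemicals for 30 min, after which acetylthiocholine hydrolysis was followed by DTNB colour development over 90 min at 37 C.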

[2] = biological target: Acetylcholinesterase (Homo sapiens) (UniProt P22303); test: Acetylcholinesterase (AChE) small molecule antagonists: enzyme-based qHTS assay (AID 1347397); conditions: Potency: AChE enzyme activity inhibition; outcome: AChE enzyme activity inhibition; also: nearly all actives have a fitted effect of over 55% in size
Summary of the method: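 In this quantitative HTS, compounds from the Tox21 10K collection were preincubated 30 min at ambient temperature with recombinant human AChE dispensed at 50 mU/mL. Hydrolysis of acetylthiocholine was then followed for 10 min by DTNB colour development.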

[3] = biological target: Acetylcholinesterase (Homo sapiens) (UniProt P22303); test: Acetylcholinesterase (AChE) small molecule antagonists: fluorescence cell-based qHTS assay (AID 1347398); conditions: Potency: AChE activity; outcome: AChE activity; also: nearly all actives have a fitted effect of over 50% in size
Summary of the method: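 Cells (SH-SY5Y) attached overnight, were dosed with compound or DMSO vehicle for 30 min at 37 C, and then incubated 40 min at room temperature with acetylthiocholine and Thiolite Green; green fluorescence indexed AChE activity.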

[4] = biological target: Acetylcholinesterase (Homo sapiens) (UniProt P22303); test: Acetylcholinesterase (AChE) small molecule antagonists: enzyme-based qHTS assay with human liver microsomes (AID 1347399); conditions: Potency: qHTS inhibition; outcome: qHTS inhibition; also: nearly all actives have a fitted effect of over 60% in size
Summary of the method: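 Recombinant human AChE (50 mU/mL in the enzyme mix) and human liver microsomes (0.25 mg/mL final) were preincubated with compound and NADPH (0.25 mg/mL final) for 30 min at 37 C. Acetylthiocholine/DTNB was then added; thiocholine was read colorimetrically after 10 min at room temperature.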
% is scaled to controls: 0 for no effect and ±100 for the full control effect.

Chain of Acetylcholinesterase (Homo sapiens) (P22303 whole entry, looked up): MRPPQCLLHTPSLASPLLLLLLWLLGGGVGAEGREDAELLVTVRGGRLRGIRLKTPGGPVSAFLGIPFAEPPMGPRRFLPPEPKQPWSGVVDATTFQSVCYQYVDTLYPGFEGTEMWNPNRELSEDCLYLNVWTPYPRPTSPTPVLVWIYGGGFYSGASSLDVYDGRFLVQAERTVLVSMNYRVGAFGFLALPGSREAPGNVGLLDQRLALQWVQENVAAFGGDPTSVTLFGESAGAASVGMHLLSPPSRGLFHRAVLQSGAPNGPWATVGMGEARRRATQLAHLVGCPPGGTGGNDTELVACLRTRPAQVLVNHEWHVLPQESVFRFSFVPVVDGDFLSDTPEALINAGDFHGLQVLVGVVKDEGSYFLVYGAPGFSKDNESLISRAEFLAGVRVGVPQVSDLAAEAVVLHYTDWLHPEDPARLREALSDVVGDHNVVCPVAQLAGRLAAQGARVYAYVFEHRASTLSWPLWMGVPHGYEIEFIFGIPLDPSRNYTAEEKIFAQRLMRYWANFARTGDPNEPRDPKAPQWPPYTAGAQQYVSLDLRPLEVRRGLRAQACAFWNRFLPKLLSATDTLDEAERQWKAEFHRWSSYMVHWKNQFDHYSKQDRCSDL

O=C(O)C[C@H](O)C[C@H](O)/C=C/c1c(C2CC2)nc2ccccc2c1-c1ccc(F)cc1
inactive: activity, negative = inhibition [1] -0.67% [at 23.6 µM] | activity change, negative = inhibition [2] -2.86% [at 23.6 µM] | activity change, negative = inhibition [3] 8.09% [at 23.8 µM] | activity change, negative = inhibition [4] -1.12% [at 23.6 µM]

CCCCCCCCCC(=O)O
inactive: Potency [1] | Potency [2] | Potency [3] | Potency [4]

COC(=O)C1=C(C)NC(C)=C(C(=O)OCC(C)C)C1c1ccccc1[N+](=O)[O-] (stereo unspecified)
inactive: Potency [1] | Potency [2] | Potency [3] | Potency [4]

C=C(C)C(=O)OC(C)C
inactive: Potency [1] | Potency [2] | Potency [3] | Potency [4]

O=C=Nc1cccc(C(F)(F)F)c1
inactive: Potency [1] | Potency [2] | Potency [3] | Potency [4]

CCCCOC(=O)c1ccccc1
inactive: Potency [1] | Potency [2] | Potency [3] | Potency [4]

NCCc1ccn[nH]1
inactive: Potency [1] | Potency [2] | Potency [3] | Potency [4]

C=CCOCC(CO)(COCC=C)COCC=C
inactive: Potency [1] | Potency [2] | Potency [3] | Potency [4]

Cc1c(Nc2ncccc2C(=O)O)cccc1C(F)(F)F
inactive: Potency [1] | Potency [2] | Potency [3] | Potency [4]

O=c1[nH]c(=O)c2ccccc2o1
inactive: Potency [1] | Potency [2] | Potency [3] | Potency [4]

O=C(O)c1ccccc1Nc1cccc(C(F)(F)F)c1
inactive: Potency [1] | Potency [2] | Potency [3] | Potency [4]

Cc1cc(O)cc(C)c1Cl
inactive: Potency [1] | Potency [2] | Potency [3] | Potency [4]

CCO/C=C1\N=C(c2ccccc2)OC1=O
inactive: Potency [1] | Potency [2] | Potency [3] | Potency [4]

CN1CCN(c2c(F)cc3c(=O)c(C(=O)O)cn4c3c2SCC4)CC1
inactive: Potency [1] | Potency [2] | Potency [3] | Potency [4]

CC1=CC[C@@H](C(C)(C)O)CC1
inactive: Potency [1] | Potency [2] | Potency [3] | Potency [4]

COC(=O)N[C@H](C(=O)N[C@@H](Cc1ccccc1)[C@@H](O)CN(Cc1ccc(-c2ccccn2)cc1)NC(=O)[C@@H](NC(=O)OC)C(C)(C)C)C(C)(C)C
inactive: Potency [1] | Potency [2] | Potency [3] | Potency [4]

C=CCS(=O)(=O)O
inactive: Potency [1] | Potency [2] | Potency [3] | Potency [4]

Cc1oc(C)c(C(=O)Nc2ccccc2)c1C
inactive: Potency [1] | Potency [2] | Potency [3] | Potency [4]

CC(C)COC(=O)c1ccccc1O
inactive: Potency [1] | Potency [2] | Potency [3] | Potency [4]

CC/C=C\CCOC(=O)CC
inactive: Potency [1] | Potency [2] | Potency [3] | Potency [4]

Cc1ccc(S(=O)(=O)NC(=O)NN2CC3CCCC3C2)cc1 (stereo unspecified)
inactive: Potency [1] | Potency [2] | Potency [3] | Potency [4]

CCCCCCC(C)(C)C(=O)O
inactive: Potency [1] | Potency [2] | Potency [3] | Potency [4]

C=C(C)C(=O)OCCOCCOCCOC(=O)C(=C)C
inactive: Potency [1] | Potency [2] | Potency [3] | Potency [4]

CC(C)(C)c1cccc(O)c1
inactive: Potency [1] | Potency [2] | Potency [3] | Potency [4]

CCCOC(=O)CC
inactive: Potency [1] | Potency [2] | Potency [3] | Potency [4]

CN1C(C)(C)CC(O)CC1(C)C
inactive: Potency [1] | Potency [2] | Potency [3] | Potency [4]

CC(c1cc(C(C)(C)C)cc(C(C)(C)C)c1O)c1cc(C(C)(C)C)cc(C(C)(C)C)c1O
inactive: Potency [1] | Potency [2] | Potency [3] | Potency [4]

NNCCc1ccccc1
inactive: Potency [1] | Potency [2] | Potency [3] | Potency [4]

COC(=O)OC
inactive: Potency [1] | Potency [2] | Potency [3] | Potency [4]

CCCCCCn1c(=O)c2c(ncn2C)n(C)c1=O
inactive: Potency [1] | Potency [2] | Potency [3] | Potency [4]

COc1cc(C(C)(C)C)c(O)c(C(C)(C)C)c1
inactive: Potency [1] | Potency [2] | Potency [3] | Potency [4]

CCCOCCC
inactive: Potency [1] | Potency [2] | Potency [3] | Potency [4]

CC(C)NCC(O)c1cc(O)cc(O)c1 (stereo unspecified)
inactive: Potency [1] | Potency [2] | Potency [3] | Potency [4]

C=C[Si](OC(=C)C)(OC(=C)C)OC(=C)C
inactive: Potency [1] | Potency [2] | Potency [3] | Potency [4]

CC(COCC(C)OC(=O)c1ccccc1)OC(=O)c1ccccc1 (stereo unspecified)
inactive: Potency [1] | Potency [2] | Potency [3] | Potency [4]

CCc1cc2cc(OC)c(OC)cc2c(Cc2ccccc2)n1
inactive: Potency [1] | Potency [2] | Potency [3] | Potency [4]

Cc1cc(C(=O)O)ccc1[N+](=O)[O-]
inactive: Potency [1] | Potency [2] | Potency [3] | Potency [4]

Cc1ccc(C(C)C)cc1
inactive: Potency [1] | Potency [2] | Potency [3] | Potency [4]

CCCCCCC(C)(C)S
inactive: Potency [1] | Potency [2] | Potency [3] | Potency [4]

From PubChem BioAssay (Tox21)
